# Assay results taken from the supplement of paper PMC6555819.
# Legend:
# Assay in all cases: PBM binding z-score (relative to random genomic background probes); higher = stronger binding; sequences stand for … in GC…GCGATTGACAGCGTAGAATGAAGG
# [1] = tested on: RARb homodimer (NR concentration 270 nM)
# Method in brief: (§1)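 Scanned fluorescence from custom Agilent 4×180K protein-binding microarrays was regression-normalized. Binding z-scores use random background probes as reference. Ligand-free nuclear receptor dimers were incubated on the arrays for 1 h and detected with antibodies against each partner (one per run).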
# [2] = tested on: RARg:RXRa (NR concentration 270 nM, RXRa partner concentration 90 nM)
# Method in brief: as §1
# [3] = tested on: RARg homodimer (NR concentration 270 nM)
# Method in brief: as §1
# [4] = tested on: RXRa DBDmut IVT, anti-RXR (DBD mutation: RXRa K156A/R161A, NR concentration 90 nM)
# Method in brief: as §1
# [5] = tested on: RXRa homodimer (NR concentration 180 nM)
# Method in brief: as §1
# [6] = tested on: THRa:RXRa (NR concentration 90 nM, RXRa partner concentration 90 nM)
# Method in brief: as §1
# [7] = tested on: THRa homodimer (NR concentration 90 nM)
# Method in brief: as §1
# [8] = tested on: VDR homodimer (NR concentration 270 nM)
# Method in brief: as §1
Sequence,PBM binding z-score [1],PBM binding z-score [2],PBM binding z-score [3],PBM binding z-score [4],PBM binding z-score [5],PBM binding z-score [6],PBM binding z-score [7],PBM binding z-score [8]
AGAATGAGGATATTAAGATCAGGGAATTGCGGTC,-0.295,0.0101,0.354,0.0131,0.0885,0.447,-0.112,0.17
CCTGCTGGGCCAAAGGTCATTGATTCCAATGCTC,4.53,5.82,4.91,1.48,6.37,3.2,0.638,2.24
GATACAGGCTCAAGGCCAGAGTACGCGTATTGAT,-0.491,-0.284,0.128,-0.619,-0.27,-0.479,-0.602,-0.14
TCTCGGAGGACACGAAGGTCCGAGCTTTCCAGAG,0.577,0.296,1.3,0.546,-0.235,1.26,-0.0585,-0.315
ACTAGCAGGCCATGGGTCACTCAAGATTAGTCCG,2.1,1.88,2.07,-0.507,1.75,1.42,-0.31,-0.0856
TTACCAAGGTGAAGGTCGATGATCCCTCTGTAGA,1.64,1.22,1.39,-0.217,1.4,2.05,0.572,0.0587
TCTAGTTGGTCACGGAGGTCTCACACGACGGGTA,1.65,1.31,1.72,0.721,1.01,0.636,0.268,0.33
CTCGAAAGGTCTTGCTCAGGTGAGTATACCAAAC,1.29,1.52,1.33,0.0538,0.775,2.67,0.893,-0.0365
GGAACGAGAGCAAGTTGATAGCAGAGTTTGATGG,-0.683,-0.186,-0.0143,0.292,0.0687,-0.547,-1.15,-0.0204
ACTATTAGTTGAGACGAGGGCAACCGGTAGGTTG,1.42,0.949,0.676,0.457,0.675,2.69,0.339,1.07
ATATGTAGGTTCGCTGGGGTCATTCAGACTAGGC,3.35,4.07,2.35,3.6,5.54,4.11,3.34,9.1
CCTTACGGGTAAAGGTTATAGCACGGGTGGTACG,1.5,2.02,1.06,-1.08,2.34,1.31,0.0229,0.43
CCTAGTTGGTCAAGGTCACTCACGCTATAGGTAC,4.26,4.06,4.75,2.1,3.76,3.83,3.83,3.53
ACTATTAGTTGAGACGAGGGCAACCCATAGGTTG,1.45,0.739,0.903,0.366,0.748,2.42,0.54,0.783
CCTTACGGGTCAAGGTTATAGGACGGGTGGTACG,3.29,4.91,5.12,0.475,5.36,3.06,0.968,1.51
ATATGTAGGTTACATCCGGGTCAATCAGGCTATG,3.12,3.95,2.2,0.665,3.37,3.8,2.33,1.72
ATCGAGAGGTCGTGAGGTGAGTATACAGAAAGGC,2.4,3.66,3.28,1.43,4.24,3.36,1.63,1.87
TCTGCTAGGTCAGTTGGTCAGCTGACGAGCTGCC,2.33,2.98,4.14,0.382,0.854,1.31,-0.308,-1.1
CAAACTAGGTCACCGGAACGTCAAAGTCCGCATG,3.74,4.82,5.62,1.46,3.86,3.55,1.88,1.08

Sequence,PBM binding z-score [1],PBM binding z-score [2],PBM binding z-score [3],PBM binding z-score [4],PBM binding z-score [5],PBM binding z-score [6],PBM binding z-score [7],PBM binding z-score [8]
CCTACTGGGCCAAAAAGGTCATGGATGCCGATAA,1.31,5,4.57,0.231,5.58,3.41,1.05,1.81
CCTACTTGGTCAAGGTCACACACGCTATAGGTAC,4.57,4.56,4.86,2.17,4.71,4.06,4.41,3.28
ACCGAAAGGTCGAAGGTGAGTATACCCACCCGAA,2.51,4.53,4.2,1.35,5.27,2.11,-0.114,0.383
TGTCAAAGTTCAAGGGTAACGTAAGTATCCACAC,3.92,5.81,6.14,3.72,5.45,2.89,0.138,3.21
ACTAGCAGGCCAAGTTTGGGTCACACAAACAAAG,2.17,2.66,1.73,-0.304,1.44,2.67,1.04,0.103
TATAGTTGGTCACGGAGGTCACACACGACGGGTA,4.58,4.81,4.72,-0.131,5.16,3.9,2.69,2.85
TCATATAGGTCAACAGGTGAAAGTCCGTAAGTTA,4.07,6.14,6.02,2.48,5.39,2.94,0.969,1.41
ACTCTGAGGACAAAGGTCAGAGCTACGCCAGTGA,4.42,6.21,5.31,2.07,5.18,4.44,2.66,1.19
ACAGACAGGTGAGTGAAGGTAGCTCAGCTGGACG,-0.151,-0.00932,0.0793,-0.355,0.135,0.263,-0.539,-0.688
GCTGCTAGGTCAATTGATGGTCAGCTAAAGCTCG,2.95,4.28,4.03,1.37,1.95,2.22,-0.157,-0.476
TGAATGAGGTTATAAGATCAGGGGACGTTGCAAA,0.854,1.51,0.975,1.3,2.02,2.1,0.619,1.21
GGAAAGAGGGCATTCGAGTTGATAGCATGGCGAT,1.42,1.81,1.82,2.67,1.32,3.61,-0.358,2.71
CTACCAAGGTGAACGAGGTCGTTGATTACTATTC,2.24,2.13,1.32,1.85,2.26,3.36,2.17,3.61
ACAATGAGGTTATACGTAGATCAGGGAAGAAAGT,0.975,1.89,1.55,2.02,2.16,2.13,0.593,1.28
CGTCCAAGGTCAGAGAGGTCAGTGAATGCCGAGT,5.19,6.25,6.97,3.52,5.73,4.19,2.86,5.68
ATCGAAAGGTCGAAGGGGAGTATACCCACCCGAA,2.2,3.86,3.58,0.681,4.21,1.73,-0.345,0.649
GCTTGTAGATCAAGGTTAGGAAAGACTAAGCTAA,-0.185,-0.139,-0.0948,-0.199,0.0572,0.576,-0.327,-0.0771
CCAACTAGGTCATCCAGGACAGTGAATACATTGA,3.44,3.88,4.83,2.49,2.77,3.79,2.61,2.63
CAGCCTAGGTCATGGCCAGTATAGGAGGAACGTT,3.01,4.38,4.94,1.17,3.32,2.93,0.965,0.197

Sequence,PBM binding z-score [1],PBM binding z-score [2],PBM binding z-score [3],PBM binding z-score [4],PBM binding z-score [5],PBM binding z-score [6],PBM binding z-score [7],PBM binding z-score [8]
AGAACGAGGGCACGCTGAGTTGATAGGAGAGTAG,1.22,1.93,1.99,1.77,1.35,1.82,0.0402,1.76
TCGATTAGGTTACCAATGGGGCATTCAGCTTTCT,1.09,1.39,0.551,1.2,0.573,0.894,0.0109,-0.327
TCATATAGATAATACAGGTGAAAGTCGGCATCTA,0.362,0.456,0.632,2.07,1.02,0.394,0.216,0.608
TCATATAGGTAATACAGGTGAAAGACGGCATCTA,0.66,0.945,0.86,1.52,1.38,0.85,0.434,0.471
TCATATAGGTAAAGGTGATAGTCGAACGATATGA,0.45,0.866,0.944,0.699,1.19,0.353,-0.589,-0.591
TCTTGTAGATCAACAGGAGGCTAAGAAAGATCGA,-0.642,0.0636,-0.13,0.0884,-0.111,-0.56,-1.25,-0.893
CCTAGTTGGTCAGGAGGTCACTCACCGGATATGA,3.92,4.48,3.73,0.697,3.58,3.17,2.09,2.45
GCAAGCAGGCCATTTGGGTCACTCAATGACGGGC,1.76,0.948,1.18,-0.0801,0.769,1.79,0.53,0.402
AGAACGAGGGCTCGCTGAGTTGATAGCAGAGTAG,-1.22,-0.312,-0.258,-0.292,-0.132,-0.509,-0.958,-0.176
ACTAGTTGGTCAGCTGAGGACACACACAATTCGG,1.64,1.18,1.82,0.558,0.282,4.7,4.2,0.259
TCTGCTAGGTCAACGATGGTCGGCTAATCTGCTA,3.13,3.75,5.24,0.92,2.64,2.7,0.478,-0.232
CAAACTATGTCACAGAGGTCAAAGTCCGTGCGTA,4.82,5.68,5.01,2.12,6.58,3.83,1.89,4.59
CCTACTGGGCCAAACGTCATTGATTCCAATGCTC,-0.184,-0.00983,-0.146,0.278,0.000676,-0.343,-0.264,-0.254
GCGACTGGGGCAAAGCAGGTTAGCATAAGGTTGG,0.654,0.256,0.429,-0.341,0.0651,2.28,-0.225,-0.542
ATTTCTAGGTAACCAAGTTCAGTGAATGCCGAAC,1.55,0.786,0.952,0.875,0.621,1.81,0.761,3.08
TTACCAAGGTGAAGGTCGTTGACCCCTCTGTAGA,3.35,3.33,2.12,0.133,4.95,3.6,1.43,1.51
CCGACTGGGGCAGAGGTTACCATACTCAGTACGA,1.64,1.81,1.16,0.0849,2.24,1.14,0.0259,0.131
AGAATGATGTTATTAAGATCAGGGAATTGCGGTC,-0.502,0.0118,0.00602,-0.521,0.203,0.093,-0.511,-0.127
